About 83,000 compounds went through this panel and 20% of them were active in at least one assay; those are over-represented in the sample as a whole.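 Values shown are percent growth following 48 h exposure of cells in 96-well plates to a single concentration of compound; below 10 was considered active.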 Calls of active or inactive are those of the source.
What was measured:
Assay in all cases: NCI-60 one-dose screen, 48 h (100 = growth as untreated, 0 = no growth, -100 = all killed)
Conditions in all cases: 10 µM unless noted
NCI-H23 lung = tested on: NCI-H23 lung
NCI-H226 lung = tested on: NCI-H226 lung
NCI-H322M lung = tested on: NCI-H322M lung
HOP-62 NSCLC = tested on: HOP-62 NSCLC
NCI-H460 lung = tested on: NCI-H460 lung
HOP-92 NSCLC = tested on: HOP-92 NSCLC
NCI-H522 lung = tested on: NCI-H522 lung
A549/ATCC NSCLC = tested on: A549/ATCC NSCLC
786-0 renal = tested on: 786-0 renal
COLO 205 colon = tested on: COLO 205 colon

Measured: growth

COc1ccc(C(c2cc(OC)c(OC)c(OC)c2)N2CCN(Cc3ccccc3)CC2)cc1 (stereo not given)
inactive: NCI-H23 lung 88.5% | NCI-H226 lung 85.4% | NCI-H322M lung 65.1% | HOP-62 NSCLC 69.7% | NCI-H460 lung 74.4% | HOP-92 NSCLC 70.6% | NCI-H522 lung 52.4% | A549/ATCC NSCLC 78.4% | 786-0 renal 82.6% | COLO 205 colon 61.8%

COC(=O)c1c2c(c(C)[n+]([O-])c1C)C(=O)C=CC2=O
inactive: HOP-92 NSCLC 45.8% | A549/ATCC NSCLC 15.8%
active: NCI-H23 lung -68.3% | NCI-H226 lung -91.9% | NCI-H322M lung 2.39% | HOP-62 NSCLC -65.4% | NCI-H460 lung 2.35% | NCI-H522 lung -70.1% | 786-0 renal -29.9% | COLO 205 colon -78.5%

CCN1C(=O)N(CC)C2C1NN=C1SCC(=O)N12 (stereo not given)
inactive: NCI-H23 lung 96.1% | NCI-H226 lung 91.6% | NCI-H322M lung 103% | HOP-62 NSCLC 100% | NCI-H460 lung 103% | HOP-92 NSCLC 114% | NCI-H522 lung 77.5% | A549/ATCC NSCLC 102% | 786-0 renal 95.8% | COLO 205 colon 44.7%

COc1ccc(-c2cc(-c3cc(OC)c(OC)c(OC)c3)c(C#N)c(=O)n2CCCCCC(=O)NO)cc1
inactive: NCI-H23 lung 97.3% | NCI-H226 lung 92.2% | NCI-H322M lung 95.7% | HOP-62 NSCLC 102% | NCI-H460 lung 96.6% | HOP-92 NSCLC 88.5% | NCI-H522 lung 89.5% | A549/ATCC NSCLC 87.2% | 786-0 renal 101% | COLO 205 colon 120%

C[N+](C)(C/C=C/c1ccccc1)Cc1ccccc1
inactive: NCI-H23 lung 85.2% | NCI-H226 lung 93.1% | NCI-H322M lung 89.7% | HOP-62 NSCLC 96.7% | NCI-H460 lung 102% | HOP-92 NSCLC 104% | NCI-H522 lung 90.7% | A549/ATCC NSCLC 94.4% | 786-0 renal 99.1% | COLO 205 colon 104%

COC(c1ccc2ccccc2c1)C(C)C(F)F (stereo not given)
inactive: NCI-H23 lung 95.7% | NCI-H226 lung 100% | NCI-H322M lung 99.6% | HOP-62 NSCLC 86.7% | NCI-H460 lung 111% | HOP-92 NSCLC 107% | NCI-H522 lung 86.9% | A549/ATCC NSCLC 96.8% | 786-0 renal 90.5% | COLO 205 colon 112%

CC(=O)N(Cc1ccccc1)c1nc2ccc(O)c(CN(C)C)c2s1
inactive: NCI-H23 lung 96.7% | NCI-H226 lung 90.5% | NCI-H322M lung 103% | HOP-62 NSCLC 90.6% | NCI-H460 lung 100% | HOP-92 NSCLC 37.6% | NCI-H522 lung 90.2% | A549/ATCC NSCLC 98.4% | 786-0 renal 97.6% | COLO 205 colon 116%

C=CCCC(=O)N1C=CC(=O)[C@H](O)[C@@H]1/C=C/c1ccccc1
inactive: NCI-H23 lung 52.8% [100 µM] | NCI-H226 lung 26.8% [100 µM] | NCI-H322M lung 59% [100 µM] | HOP-62 NSCLC 35.3% [100 µM] | NCI-H460 lung 15.2% [100 µM] | HOP-92 NSCLC 70.6% [100 µM] | NCI-H522 lung 74.1% [100 µM] | A549/ATCC NSCLC 52% [100 µM] | 786-0 renal 14.2% [100 µM] | COLO 205 colon 34% [100 µM]

CC(C)CCC[C@@H](C)C1CCC2C3CCC4=C/C(=N/OCCN(C)C)CC[C@]4(C)C3CC[C@@]21C (stereo not given in full)
inactive: NCI-H23 lung 84.7% | NCI-H226 lung 95.8% | NCI-H322M lung 79.9% | HOP-62 NSCLC 80.5% | NCI-H460 lung 98.5% | HOP-92 NSCLC 50% | NCI-H522 lung 66.3% | A549/ATCC NSCLC 77.7% | 786-0 renal 76% | COLO 205 colon 98%

CSCCC(NC(=O)c1ccccc1)C(=O)N/N=C1\S/C(=C/c2ccc(Cl)cc2)C(=O)N1C (stereo not given)
inactive: NCI-H23 lung 90% | NCI-H226 lung 86.9% | NCI-H322M lung 90.4% | HOP-62 NSCLC 33.9% | NCI-H460 lung 95.9% | HOP-92 NSCLC 70.8% | NCI-H522 lung 80.7% | A549/ATCC NSCLC 79.9% | 786-0 renal 91.4% | COLO 205 colon 101%

CCOC(=O)Cn1c(=O)c2c3ccccc3n(C)c2n2nnc(-c3ccccc3)c12
inactive: NCI-H23 lung 84.8% | NCI-H226 lung 76.9% | NCI-H322M lung 120% | HOP-62 NSCLC 106% | NCI-H460 lung 101% | HOP-92 NSCLC 41.1% | NCI-H522 lung 86.1% | A549/ATCC NSCLC 159% | 786-0 renal 98% | COLO 205 colon 116%

C=C1C(=O)O[C@H]2[C@H]1CC/C(COC(=O)c1cc3cc(F)ccc3[nH]1)=C\CC[C@@]1(C)O[C@@H]21
active: NCI-H23 lung -66.4% | NCI-H226 lung -41.3% | NCI-H322M lung -35.7% | HOP-62 NSCLC -50.8% | NCI-H460 lung -59.2% | HOP-92 NSCLC -84.9% | NCI-H522 lung -68.9% | A549/ATCC NSCLC -61.9% | 786-0 renal -89.6% | COLO 205 colon -68.7%

CN1CCN(Cc2cc(NC(=O)c3cccc(C#Cc4cccc5[nH]nc(N)c45)c3)cc(C(F)(F)F)c2)CC1
active: NCI-H460 lung -20.9% | HOP-92 NSCLC -28.4% | COLO 205 colon -35.3%
inactive: NCI-H23 lung 41.3% | NCI-H226 lung 24.6% | NCI-H322M lung 35.9% | HOP-62 NSCLC 42.4% | NCI-H522 lung 20.9% | A549/ATCC NSCLC 27.9% | 786-0 renal 24.9%

Reference: PubChem BioAssay (NCI)
